Inconclusive results are not listed. A call without a number means that no potency is given here. The source made the active and inactive calls. Calls come from the whole dose curve; as a rule, active = well fitted curve in the direction sought with a large enough effect; inconclusive = small, poorly fitted or top-dose-only effect, or another doubt; inactive = no such curve, though single readings can be large; an effect the other way counts as inactive or inconclusive.
Assays:
[1] = Primary qHTS for inhibitors of nuclear receptor binding SET domain protein 2 (NSD2) in an isogenic RCH-ACV NSD2 p.E1099K mutant (9B) (AID 1645876); conditions: RCH-ACV NSD2 E1099K (9B) viability, CellTiter-Glo, 72 h; series mostly up to 44.9 µM
[2] = Primary qHTS for inhibitors of nuclear receptor binding SET domain protein 2 (NSD2) in an RCH-ACV wild type WT cells (2C) (AID 1645877); conditions: RCH-ACV (leukaemia line) NSD2 WT (2C) viability, CellTiter-Glo, 72 h; series mostly up to 44.9 µM
Note: nearly all actives have a fitted effect of over 70% in size.

Structure (SMILES)	Potency [1]	Potency [2]
O=C(/C=C/c1ccc(O)cc1)OC[C@]12O[C@H]1[C@@H](O)[C@@H]1C=CO[C@@H](O[C@@H]3O[C@H](CO)[C@@H](O)[C@H](O)[C@H]3O)[C@@H]12	inactive	inactive
CCC(C)(O)C(O)C(=O)OCc1ccc(O[C@@H]2O[C@H](CO)[C@@H](O)[C@H](O)[C@H]2O)cc1 (some centres not stated)	inactive	inactive
C[C@@H]1CC[C@]2(C)C3(C)CC[C@@]2(OC3=O)[C@@]12C[C@H](c1ccoc1)OC2=O		inactive
COc1cc(C2OCC3C(c4ccc(OC5OC(CO)C(O)C(O)C5O)c(OC)c4)OCC23)ccc1O (configuration not stated)		inactive
C1CCN2CC3C[C@@H](CN4CCCC[C@@H]34)[C@H]2C1	inactive	inactive
C=C1CCC2C(C)(COC3OC(COC(=O)CC(=O)O)C(O)C(O)C3O)CCCC2(C)C1CCC1=CCOC1=O (configuration not stated)	inactive	inactive
O=C(O)CCc1cccc(O[C@@H]2O[C@H](CO)[C@@H](O)[C@H](O)[C@H]2O)c1O	inactive	inactive
C/C=C/C=C/C=C/C(=O)O[C@@H]1[C@@H](OC)C2=C(C(=O)N(C(C)C(=O)O)C2)[C@@]2(C)CCCC(C)(C)[C@H]12 (some centres not stated)	inactive	inactive
CC(CO[C@@H]1O[C@H](COC(=O)/C=C/c2ccc(O)c(O)c2)[C@@H](O)[C@H](O)[C@H]1O)C1(O)COC(=O)C1 (some centres not stated)		inactive
C=C[C@H]1[C@H](O[C@@H]2O[C@H](CO)[C@@H](O)[C@H](O)[C@H]2O)OC=C(C(=O)OC)[C@H]1C[C@@H]1N[C@H](C(=O)O)Cc2c1[nH]c1ccccc21	inactive	inactive

Reference: PubChem BioAssay (NCATS)
